From the supplement of paper PMC7261846
Counter-ions that a name gives are not always drawn. ± gives the uncertainty stated by the source.

Test system: Candida albicans SNY425 biofilm
Experiment: biofilm OD600 with compound plus antifungal (OD600 (absorbance)); higher = more biofilm remaining
[1] = assay detail: disruption of 24-h mature biofilm (compound + antifungal for a second 24 h)
[2] = assay detail: sustained inhibition (compound + antifungal during 90-min adherence and 24-h growth)

Structure (SMILES) | biofilm OD600 [1] | biofilm OD600 [2]
N[C@H](C(=O)O)[C@@H]1CC(Cl)=NO1 [Acivicin] + OC(Cn1cncn1)(Cn1cncn1)c1ccc(F)cc1F [fluconazole] (first compound 4 µM) | 0.279 ± 0.0067 | 0.123 ± 0.0055
CC(C)C[C@@H](C=O)NC(=O)[C@H](CC(C)C)NC(=O)[C@H](CC(C)C)NC(=O)OCc1ccccc1 + CC[C@H](C)C[C@H](C)CCCCCCCCC(=O)N[C@H]1C[C@@H](O)[C@@H](NCCN)NC(=O)[C@@H]2[C@@H](O)CCN2C(=O)[C@H]([C@H](O)CCN)NC(=O)[C@H]([C@H](O)[C@@H](O)c2ccc(O)cc2)NC(=O)[C@@H]2C[C@@H](O)CN2C(=O)[C@H]([C@@H](C)O)NC1=O [caspofungin] (first compound 12.5 µM) | 0.281 ± 0.0049 | 0.193 ± 0.0098
CC(C)C[C@H](NC(=O)[C@@H](O)[C@H](N)Cc1ccccc1)C(=O)O [Bestatin·HCl] + OC(Cn1cncn1)(Cn1cncn1)c1ccc(F)cc1F [fluconazole] (first compound 12.5 µM) | 0.284 ± 0.013 | 0.163 ± 0.011
CCCCC[C@H](CC(=O)NO)C(=O)N[C@H](C(=O)N1CCC[C@H]1CO)C(C)C [Actinonin] + CC[C@H](C)C[C@H](C)CCCCCCCCC(=O)N[C@H]1C[C@@H](O)[C@@H](NCCN)NC(=O)[C@@H]2[C@@H](O)CCN2C(=O)[C@H]([C@H](O)CCN)NC(=O)[C@H]([C@H](O)[C@@H](O)c2ccc(O)cc2)NC(=O)[C@@H]2C[C@@H](O)CN2C(=O)[C@H]([C@@H](C)O)NC1=O [caspofungin] (first compound 12.5 µM) | 0.263 ± 0.021 | 0.182 ± 0.0058
Cc1cccc(C)c1OCC(=O)N[C@@H](Cc1ccccc1)[C@@H](O)C[C@H](Cc1ccccc1)NC(=O)[C@H](C(C)C)N1CCCNC1=O [lopinavir] + C[C@@H]1[C@H](O)[C@@H](C)/C=C/C=C/C=C/C=C/C=C/C=C/C=C/[C@H](O[C@@H]2O[C@H](C)[C@@H](O)[C@H](N)[C@@H]2O)C[C@@H]2O[C@](O)(C[C@@H](O)C[C@@H](O)[C@H](O)CC[C@@H](O)C[C@@H](O)CC(=O)O[C@H]1C)C[C@H](O)[C@H]2C(=O)O [amphotericin B] (first compound 12.5 µM) | 0.246 ± 0.0051 | 0.14 ± 0.015
CNC(=O)[C@H](Cc1c[nH]c2ccccc12)NC(=O)[C@@H](CC(=O)NO)CC(C)C + C[C@@H]1[C@H](O)[C@@H](C)/C=C/C=C/C=C/C=C/C=C/C=C/C=C/[C@H](O[C@@H]2O[C@H](C)[C@@H](O)[C@H](N)[C@@H]2O)C[C@@H]2O[C@](O)(C[C@@H](O)C[C@@H](O)[C@H](O)CC[C@@H](O)C[C@@H](O)CC(=O)O[C@H]1C)C[C@H](O)[C@H]2C(=O)O [amphotericin B] (first compound 12.5 µM) | 0.281 ± 0.01 | 0.194 ± 0.0098
CSCCC(C=O)NC(=O)C(CC(C)C)NC(=O)[C@H](CC(C)C)NC(C)=O (some centres not stated) [Calpain Inhibitor II (ALLM)] + OC(Cn1cncn1)(Cn1cncn1)c1ccc(F)cc1F [fluconazole] (first compound 12.5 µM) | 0.239 ± 0.0058 | 0.146 ± 0.0052
CNC(=O)[C@H](Cc1c[nH]c2ccccc12)NC(=O)[C@@H](CC(=O)NO)CC(C)C + OC(Cn1cncn1)(Cn1cncn1)c1ccc(F)cc1F [fluconazole] (first compound 12.5 µM) | 0.272 ± 0.014 | 0.158 ± 0.0086
C[C@]1(Cn2ccnn2)[C@H](C(=O)O)N2C(=O)C[C@H]2S1(=O)=O [Tazobactam] + CC[C@H](C)C[C@H](C)CCCCCCCCC(=O)N[C@H]1C[C@@H](O)[C@@H](NCCN)NC(=O)[C@@H]2[C@@H](O)CCN2C(=O)[C@H]([C@H](O)CCN)NC(=O)[C@H]([C@H](O)[C@@H](O)c2ccc(O)cc2)NC(=O)[C@@H]2C[C@@H](O)CN2C(=O)[C@H]([C@@H](C)O)NC1=O [caspofungin] (first compound 12.5 µM) | 0.275 ± 0.014 | 0.181 ± 0.0097
CCCC[C@@H](C=O)NC(=O)[C@H](CC(C)C)NC(=O)OCc1ccccc1 [Calpeptin] + C[C@@H]1[C@H](O)[C@@H](C)/C=C/C=C/C=C/C=C/C=C/C=C/C=C/[C@H](O[C@@H]2O[C@H](C)[C@@H](O)[C@H](N)[C@@H]2O)C[C@@H]2O[C@](O)(C[C@@H](O)C[C@@H](O)[C@H](O)CC[C@@H](O)C[C@@H](O)CC(=O)O[C@H]1C)C[C@H](O)[C@H]2C(=O)O [amphotericin B] (first compound 12.5 µM) | 0.266 ± 0.0066 | 0.189 ± 0.01
CC(C)(C)NC(=O)[C@@H]1CN(Cc2cccnc2)CCN1C[C@@H](O)C[C@@H](Cc1ccccc1)C(=O)N[C@H]1c2ccccc2C[C@H]1O [indinavir] + CC[C@H](C)C[C@H](C)CCCCCCCCC(=O)N[C@H]1C[C@@H](O)[C@@H](NCCN)NC(=O)[C@@H]2[C@@H](O)CCN2C(=O)[C@H]([C@H](O)CCN)NC(=O)[C@H]([C@H](O)[C@@H](O)c2ccc(O)cc2)NC(=O)[C@@H]2C[C@@H](O)CN2C(=O)[C@H]([C@@H](C)O)NC1=O [caspofungin] (first compound 12.5 µM) | 0.227 ± 0.0078 | 0.207 ± 0.011
NC(N)=NCCC[C@H](NC(=O)[C@@H]1CCCN1C(=O)[C@H](N)Cc1ccccc1)C(=O)CCl + C[C@@H]1[C@H](O)[C@@H](C)/C=C/C=C/C=C/C=C/C=C/C=C/C=C/[C@H](O[C@@H]2O[C@H](C)[C@@H](O)[C@H](N)[C@@H]2O)C[C@@H]2O[C@](O)(C[C@@H](O)C[C@@H](O)[C@H](O)CC[C@@H](O)C[C@@H](O)CC(=O)O[C@H]1C)C[C@H](O)[C@H]2C(=O)O [amphotericin B] (first compound 12.5 µM) | 0.291 ± 0.0073 | 0.213 ± 0.0082
CC(C)CCNC(=O)[C@H](CC(C)C)NC(=O)[C@H]1O[C@@H]1C(=O)O + OC(Cn1cncn1)(Cn1cncn1)c1ccc(F)cc1F [fluconazole] (first compound 12.5 µM) | 0.25 ± 0.0093 | 0.143 ± 0.008
CC1(C)C[C@@H]1C(=O)N/C(=C\CCCCSC[C@H](N)C(=O)O)C(=O)O [Cilastatin] + OC(Cn1cncn1)(Cn1cncn1)c1ccc(F)cc1F [fluconazole] (first compound 12.5 µM) | 0.271 ± 0.011 | 0.162 ± 0.012
CC[C@H](C)[C@H](N)C(=O)N1CCSC1 [P32/98 hemifumarate salt] + OC(Cn1cncn1)(Cn1cncn1)c1ccc(F)cc1F [fluconazole] (first compound 12.5 µM) | 0.249 ± 0.0087 | 0.128 ± 0.0045
O=c1oc(Cl)c(Cl)c2ccccc12 [3,4-Dichloroisocoumarin] + OC(Cn1cncn1)(Cn1cncn1)c1ccc(F)cc1F [fluconazole] (first compound 12.5 µM) | 0.237 ± 0.011 | 0.154 ± 0.014
CC(C)C[C@H](NC(=O)[C@@H](O)[C@H](N)Cc1ccccc1)C(=O)O [Bestatin·HCl] + C[C@@H]1[C@H](O)[C@@H](C)/C=C/C=C/C=C/C=C/C=C/C=C/C=C/[C@H](O[C@@H]2O[C@H](C)[C@@H](O)[C@H](N)[C@@H]2O)C[C@@H]2O[C@](O)(C[C@@H](O)C[C@@H](O)[C@H](O)CC[C@@H](O)C[C@@H](O)CC(=O)O[C@H]1C)C[C@H](O)[C@H]2C(=O)O [amphotericin B] (first compound 12.5 µM) | 0.288 ± 0.0087 | 0.211 ± 0.0059
CC(C)(C)NC(=O)[C@@H]1C[C@@H]2CCCC[C@@H]2CN1C[C@@H](O)[C@H](Cc1ccccc1)NC(=O)[C@H](CC(N)=O)NC(=O)c1ccc2ccccc2n1 [saquinavir] + CC[C@H](C)C[C@H](C)CCCCCCCCC(=O)N[C@H]1C[C@@H](O)[C@@H](NCCN)NC(=O)[C@@H]2[C@@H](O)CCN2C(=O)[C@H]([C@H](O)CCN)NC(=O)[C@H]([C@H](O)[C@@H](O)c2ccc(O)cc2)NC(=O)[C@@H]2C[C@@H](O)CN2C(=O)[C@H]([C@@H](C)O)NC1=O [caspofungin] (first compound 12.5 µM) | 0.148 ± 0.0056 | 0.042 ± 0.0016
CCOC(=O)c1ccc(OC(=O)CCCCCNC(=N)N)cc1 [Gabexate mesylate] + CC[C@H](C)C[C@H](C)CCCCCCCCC(=O)N[C@H]1C[C@@H](O)[C@@H](NCCN)NC(=O)[C@@H]2[C@@H](O)CCN2C(=O)[C@H]([C@H](O)CCN)NC(=O)[C@H]([C@H](O)[C@@H](O)c2ccc(O)cc2)NC(=O)[C@@H]2C[C@@H](O)CN2C(=O)[C@H]([C@@H](C)O)NC1=O [caspofungin] (first compound 12.5 µM) | 0.26 ± 0.0083 | 0.181 ± 0.006
CC1CNc2c(cccc2S(=O)(=O)N[C@@H](CCCNC(=N)N)C(=O)N2CC[C@@H](C)C[C@@H]2C(=O)O)C1 (some centres not stated) [Argatroban] + CC[C@H](C)C[C@H](C)CCCCCCCCC(=O)N[C@H]1C[C@@H](O)[C@@H](NCCN)NC(=O)[C@@H]2[C@@H](O)CCN2C(=O)[C@H]([C@H](O)CCN)NC(=O)[C@H]([C@H](O)[C@@H](O)c2ccc(O)cc2)NC(=O)[C@@H]2C[C@@H](O)CN2C(=O)[C@H]([C@@H](C)O)NC1=O [caspofungin] (first compound 12.5 µM) | 0.285 ± 0.017 | 0.182 ± 0.0063
CC(C)(C)NC(=O)[C@@H]1CN(Cc2cccnc2)CCN1C[C@@H](O)C[C@@H](Cc1ccccc1)C(=O)N[C@H]1c2ccccc2C[C@H]1O [indinavir] + C[C@@H]1[C@H](O)[C@@H](C)/C=C/C=C/C=C/C=C/C=C/C=C/C=C/[C@H](O[C@@H]2O[C@H](C)[C@@H](O)[C@H](N)[C@@H]2O)C[C@@H]2O[C@](O)(C[C@@H](O)C[C@@H](O)[C@H](O)CC[C@@H](O)C[C@@H](O)CC(=O)O[C@H]1C)C[C@H](O)[C@H]2C(=O)O [amphotericin B] (first compound 12.5 µM) | 0.283 ± 0.0099 | 0.228 ± 0.0076
